# From PubChem
# CHX counter – counter-screen hit for Shiga toxin inhibitors, cycloheximide; max response, %; 300,000 tested, 12% active; cell reporter, cycloheximide protein synthesis inhibition counterscreen; in the data active = max response mostly above about 13%, no sharp cut-off; inactive = mostly below about 14%; note: read at 38.3 µM for the half of the compounds with a filed dose; 0% is about no effect
# Shiga toxin inh – Shiga toxin inhibition. Vero cells, Shiga toxin protein synthesis inhibition reporter. inhibition, % at 38.7 µM. 290,000 tested, 9.2% active. AID 2315; in the data active = inhibition mostly above about 28%, no sharp cut-off; inactive = mostly below about 43%; note: 0% is about no effect
# LASV entry inh – blocks Lassa virus binding to or entry into cells; Lassa virus pseudotype entry inhibition, cell reporter; Potency, µM (doses to about 37.9 µM), for the others: top-dose activity change, negative = inhibition, most hits filed as inhibitors; 300,000 tested, 1.2% active; calls by dose curve; tested in HEK293 cells; note: potency is the fitted concentration of half-maximal effect; % is set by controls: 0 for no effect and ±100 for the full control effect; nearly all actives have a fitted effect of over 50% in size
# Pf growth 48h – P. falciparum growth inhibition at 48 hours (one generation) | P. falciparum luciferase growth in erythrocytes, 48 h | Potency, µM (highest dose often 28.7 µM), without a hit: at the highest dose activity change, negative = inhibition, usual class: inhibitors | 310,000 tested, 5.9% active; note: potency is the fitted concentration of half-maximal effect; % is set by controls: 0 for no effect and ±100 for the full control effect
#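 Cell-based growth assay: transgenic P. falciparum expressing firefly luciferase, cultured in red cells within RPMI 1640 containing 0.5% w/v Albumax, 24 mM bicarbonate and gentamycin. A drop in luciferase activity indicates inhibition.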
# Marburg entry inh – Marburg virus entry inhibition; 300,000 tested, 1.8% active; Marburg virus pseudotyped entry inhibition, cell reporter; Potency, µM (top dose mostly 37.8 µM), for the others: top-dose activity change, negative = inhibition, usual class: inhibitors; calls by dose curve; tested in HEK293 cells; note: potency is the fitted concentration of half-maximal effect; % is set by controls: 0 for no effect and ±100 for the full control effect
# Pf growth 96h – P. falciparum growth inhibition at 96 hour, primary screen for plastid delayed-death inhibitors. Potency, µM (doses to about 28.7 µM), for inactives: top-dose activity change, negative = inhibition, actives largely listed as inhibitors. 320,000 tested, 6.9% active. P. falciparum luciferase reporter growth, 96 h. AID 504834; note: potency is the fitted concentration of half-maximal effect; % is set by controls: 0 for no effect and ±100 for the full control effect
#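 Two parasite generations (96 h, 37 C, 5% CO2) of compound exposure in infected erythrocytes (0.05% parasitemia, 2% hematocrit). Luciferase-reporter P. falciparum; decreased luminescence indicates inhibited growth, aimed at apicoplast-acting delayed death.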
# Numbers without * were called inactive; i = inactive; ? = inconclusive; / = no result shown; [ ] = dose if it differs, or a comment. In the library only some 19% were active in any assay of this set; here they are far more common. Unless noted, calls come from the whole dose curve; as a rule, active = well fitted inhibition curve with a large enough effect; inconclusive = small, poorly fitted or top-dose-only effect, or another doubt; inactive = no such curve, though single readings can be large or run the other way.
SMILES,CHX counter,Shiga toxin inh,LASV entry inh,Pf growth 48h,Marburg entry inh,Pf growth 96h
CCOc1ccc(N(CC(=O)Nc2ccccc2OC)S(C)(=O)=O)cc1,9.2,14.0,/,5.5%,/,-4.4%
CSc1ccccc1NC(=O)c1cccc(S(=O)(=O)N2CCN(C)CC2)c1,37.0*,32.5*,-2.4%,29.2%,-5.2%,?
CC(C)c1ccc(NC(=O)N(CCc2nc3ccccc3[nH]2)C2CCCC2)cc1,11.9,34.9,-5.3%,?,-27.9%,?
O=C1c2cccnc2C(=O)N1c1cccc(-c2nc3ccccc3o2)c1,34.0*,67.5*,-1.2%,31.4%,?,-3.1%
COc1ccc(C2NCCn3cccc32)cc1 (stereo unspecified),0.6,12.7,3.8%,-17.0%,-1.2%,-10.0%
CCC1=[N+](C)CCn2c(C)ccc21,-3.2,-5.3,0.6%,/,11.1%,14.7%
Cc1ccc(-n2c(SCC(=O)Nc3cccc(S(=O)(=O)NC4=NCCCCC4)c3)nc3ccccc3c2=O)cc1C,1.5,-7.6,1.6%,?,-10.7%,?
O=c1cc(-c2ccc(O)cc2)oc2ccc3ccccc3c12,/,/,/,-33.1%,/,-4.3%
COc1ccc(N2CCN(C(=O)C3CCN(S(=O)(=O)Cc4ccccc4)CC3)CC2)cc1,/,/,5.2%[46.1 µM],/,11.1%[46.1 µM],/
O=C(CN1CCC(c2nc3ccccc3[nH]2)CC1)NCc1ccc2c(c1)OCO2,1.4,-10.1,12.9%,?,-14.1%,?
CN(C)c1ccc(C2C=C(c3ccc(Cl)cc3OC(F)F)Nc3ncnn32)cc1 (stereo unspecified),-4.5,-1.9,14.1µM*,?,?,112.0%
Nc1ccc2oc(Cc3ccc(Cl)cc3)nc2c1,/,/,/,/,-26.6%[46.1 µM],/
CC1=CC(=O)C=C(C)C1=NOS(=O)(=O)c1ccccc1,27.0,10.5,10µM*,-22.8%,?,/
Nc1oc2ccccc2c(=O)c1-c1ccc2c(c1)OCO2,41.0*,72.0*,11.8%,-20.4%[0.00184 µM],?,3.6%
O=C1NC(=O)C(=Cc2cc(Cl)ccc2OCc2ccc(C(=O)O)cc2)C(=O)N1,7.6,-5.5,/,?,/,71.4%
COc1cccc(CNC(=O)C2CCN(S(=O)(=O)c3ccc4c(c3)CC(C)N4C(=O)C3CC3)CC2)c1 (stereo unspecified),-2.4,-3.5,/,?,/,-5.6%
COc1ccc(NC(=O)c2cc3ccccc3cc2OC)cc1,29.3*,68.8,?,?,-23.8%,75.9%
CC(=O)Nc1ccc(S(=O)(=O)NCCC(=O)N2CCN(C(c3ccccc3)c3ccccc3)CC2)cc1,/,/,0.316µM*,11.7µM*,5.4%,10.4µM*
Cc1cccc(NC(=O)CSc2nccn2C)c1,/,/,?,/,10.4%,/
CC(=O)Nc1ccc2nc(NC(=O)COc3ccccc3Cl)sc2c1,26.2*,43.2*,17.0%,28.1%,?,i
COc1cccc(OCC(=O)NNC(=O)C(=O)N2CCCC2)c1,-2.9,16.4,5.2%,15.3%,?,-4.7%
COc1ccc(CNC(=O)CCCn2nc(C)c3c(C)n(-c4ccc(C)cc4)nc3c2=O)cc1OC,-2.2,-11.1,?,?,3.7%[46.1 µM],?
C/C(=N\NC(=O)c1ccncc1)c1c(O)n(Cc2ccccc2)c(=O)[nH]c1=O,16.7,-13.2,/,-75.3%,/,-14.7%
Cc1ccc(CNC(=O)c2nnn(CC(=O)Nc3cc(C)cc(C)c3)c2N)cc1,1.2,-3.8,/,36.3%,/,2.08µM*
CCOC(=O)N1CCC(Nc2cc(C)nc3c(-c4ccccc4OC)c(C)nn23)CC1,-1.9,-4.0,/,9.28µM*,/,2.5%
SMILES,CHX counter,Shiga toxin inh,LASV entry inh,Pf growth 48h,Marburg entry inh,Pf growth 96h
Cc1ccc(NS(=O)(=O)c2cc(NC(=O)c3ccc4c(c3)NC(=O)CS4)ccc2C)c(C)c1,-3.4,-6.1,?,?,10µM*,?
COc1ccc(-n2nc(C(=O)NCC(=O)NCc3ccc(F)cc3)c3ccccc3c2=O)cc1,6.7,-6.1,/,?,?,6.57µM*
FC(F)(F)c1ccc(C2[C@H]3CN(Cc4ccc(-c5ccccc5)cc4)[C@H](c4ccccc4)C34CC2(c2cccnc2)C4)cc1 (stereo partly specified),-3.3,-1.3,/,3.29µM*,/,0.415µM*
COc1ccc(CSc2nc(C)[nH]c2[N+](=O)[O-])cc1[N+](=O)[O-],6.8,-4.7,12.4%,32.4%,?,2.2%
CC1=CC(=O)C(C(C)C)=C/C1=N/OS(=O)(=O)c1ccccc1,3.3,42.0,/,0.465µM*,/,?
O=C(Nc1sc2c(c1C(=O)O)CCCC2)c1cccs1,27.2*,127.4*,?,38.9%,9.2µM*,314.9%
Cc1ccc(C(C(=O)NC2CCCC2)N(Cc2ccc(F)cc2)C(=O)c2csnn2)o1 (stereo unspecified),0.5,41.3,?,?,?,?
COc1cccc(N(C(=O)c2cnccn2)C(C(=O)NC2CCCCC2)c2ccc(Cl)cc2)c1 (stereo unspecified),-1.4,-4.0,-17.0%,?,-7.1%,?
Cc1ccccc1CSc1nn2c(=O)c(C)nnc2s1,-2.8,-5.1,0.6%,5.22µM*,-5.8%[46.1 µM],?
CCOC(=O)c1ccc(NC(=O)N2CCN(c3ccccn3)CC2)cc1,-4.1,-29.9,25.5%,?,-11.1%,/
Cc1ccc(C2CN(C)C3(C(=O)Nc4ccccc43)C23COc2ccccc2C3=O)cc1 (stereo unspecified),1.4,-13.8,-23.8%,14.7µM*,?,?
CCOC(=O)C1=C(C)N=c2s/c(=C/c3ccc(OCC(=O)O)cc3)c(=O)n2C1c1ccc(F)cc1 (stereo unspecified),-0.8,-1.2,/,3.29µM*,/,?
CCC1(C(=O)c2ccccc2)C2c3cc(Br)ccc3OC(=O)C21C(=O)N1CCOCC1 (stereo unspecified),-2.3,-9.0,-16.9%,?,22.8%,-3.5%
O=c1[nH]cn[nH]1,-0.8,-6.4,/,62.4%,/,0.0%
O=C(Nc1ccc2nc(-c3ccccn3)[nH]c2c1)C1CCCCC1,36.2*,57.5*,?,14.1%,3.7%,13.1%
COC(=O)Cn1c2ccc(F)cc2c2nc(C)sc21,1.8,-2.9,-14.4%,?,?,86.9%
Cc1ccc2oc(-c3ccccc3)nc2c1,44.8*,70.1*,10.6%,129.9%,?,/
CC(C)N(C(=O)Cn1cc(SCC(=O)NCc2ccco2)c2ccccc21)C(C)C,0.6,-10.6,-3.4%,-8.0%,-23.6%,132.0%
O=[N+]([O-])c1ccc2nn(Cc3ccccc3)cc2c1,1.5,18.7,/,12.9%,/,5.1%
COC(=O)c1ccc(NC(=O)CSc2nnc(-c3ccccc3Br)n2-c2ccccc2)cc1,/,/,-27.4%,/,20.1%[46.1 µM],/
CC1CCCN(C(=O)c2ccncc2)C1 (stereo unspecified),-1.8,2.8,14.9%,12.3%,-2.8%,/
